Assay outcomes as filed in PubChem BioAssay.
SSB-PriA inh: blocks PriA binding to SSB C-terminal tail. AID 1272365. actives 0.6% (n = 430,000). inhibition, % at 33 µM. AlphaScreen SSBct-PriA binding, biotinylated peptide; in the data active means inhibition mostly above about 37%, no sharp cut-off; inactive means mostly below about 20%;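 further: plate controls were negative control peptide for no effect and reference peptide for full effect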
Vc quorum ag-1: induces V. cholerae light production without autoinducers; V. cholerae BH1578 lux reporter, luminescence, 6 h; activation, % at 18.7 µM; actives 0.16% (n = 350,000); AID 588436; in the data active means activation mostly above about 9.7%, no sharp cut-off
Mtb hypoxia inh: reduces hypoxia-regulated biosensor signal in M. tuberculosis | actives 0.1% (n = 300,000) | M. tuberculosis hypoxia-regulated fluorescent reporter, fluorescence | fluorescence inhibition, % (concentration not given with the values); in the data active means fluorescence inhibition mostly above about 23%, no sharp cut-off; inactive means mostly below about 17%
MazF activator: MazEF (E. coli) toxin RNase activation; FAM/BHQ RNA-DNA oligo cleavage fluorescence, 5 h; activation, % at 20 µM; AID 504720; actives 0.32% (n = 350,000); P0AE70; in the data active means activation above about 50%
Target sequence (P0AE70 whole entry, looked up): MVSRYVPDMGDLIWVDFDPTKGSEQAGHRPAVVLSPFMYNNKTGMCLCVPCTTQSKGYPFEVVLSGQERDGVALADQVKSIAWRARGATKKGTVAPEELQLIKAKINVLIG
Vc quorum ag-2: induces V. cholerae light production without autoinducers; activation, % at 50 µM; V. cholerae BH1578 lux reporter, luminescence, 6 h; 620 tested, under 10 active; shares compounds with Vc quorum ag-1; call rule not given here
HeLa tox: HeLa cell viability loss at 24 h. AID 624140. 25 tested, under 10 active. CellTiter-Glo ATP luminescence. shares compounds with Vc quorum ag-1. activity change, negative = cytotoxicity, % at 35 µM;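 active means signal drop with fitted half-maximal concentration at or below twice the highest valid dose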
Numbers without * were called inactive; i = inactive; . = no result shown; + = active, no number. The list is not random: actives were taken first. Their share in the collection is about 0.94%.

SMILES | SSB-PriA inh | Vc quorum ag-1 | Mtb hypoxia inh | MazF activator | Vc quorum ag-2 | others
CC1CCc2nn(CC(=O)NC3CCCC3)cc2C1 (stereo not drawn) | -5.9 | + | . | 10.9 | i
CCc1ccc(NS(=O)(=O)c2cccs2)cc1 | -10.7 | 21.4* | 4.0 | 4.4 | 0.8
Cc1ccc(Cn2cc(C(=O)NNC(=O)Nc3cccc(C)c3)ccc2=O)cc1 | -10.0 | . | . | . | .
COc1cccc(-c2nc(OC(C)C)c3ccccc3n2)c1 | -11.1 | 25.0* | . | 0.8 | 0.5
N#CC(C#N)=C1C=C(c2ccccc2)Sc2ccccc21 | -6.0 | . | . | . | .
COc1ccc(S(=O)(=O)N2CCCCC2)cc1NC(=O)c1ccc(OC)c(OC)c1 | 9.3 | 14.3 | 0.8 | 4.6 | 0.2
CCCn1nnnc1NCc1ccc(C(C)C)cc1 | -1.2 | . | 10.9 | -5.1 | i | HeLa tox=5.6
COc1ccc2nc(SC(C)C(=O)NCC(=O)Nc3ccc(F)c(F)c3F)[nH]c2c1 (stereo not drawn) | 2.3 | 14.3 | 2.9 | 0.2 | 0.0
Cc1ccc(S(=O)(=O)N2Cc3ccccc3CC2C(=O)Nc2ccc3c(c2)OCO3)cc1 (stereo not drawn) | 12.5 | 3.2 | . | -1.5 | 1.6
CS(=O)(=O)Nc1ccc(C2=NN(c3nc(-c4ccccc4)c4cc(Cl)ccc4n3)C(c3cccs3)C2)cc1 (stereo not drawn) | -12.0 | . | . | . | .
[O-][n+]1c(/C=C/c2ccccc2)ccc2ccccc21 | 7.7 | -1.0 | 11.5 | 9.9 | .
COc1ccc(CCN(C)C(=O)c2cc(S(=O)(=O)N3CCCCCC3)ccc2OC)cc1OC | -11.7 | 19.3 | 9.7 | -7.0 | -0.1
Cc1ccc(N2C(=O)N(Cc3cccc(Cl)c3)c3ccccc3S2(=O)=O)cc1Cl | 2.0 | . | . | . | .
Cc1cccc(NC(=O)Nc2nc(CC(=O)NCc3c(F)cccc3F)cs2)c1 | 2.0 | . | . | . | .
CCOc1ccc(NC(=S)NC23CC4CC(CC(C4)C2)C3)cc1 | -12.0 | i | . | -12.4 | .
CCc1nnc2ccc(N3CCN(C(=O)Nc4ccc(Cl)c(Cl)c4)CC3)nn12 | -12.0 | . | . | . | .
O=C(c1ccc2c(c1)OCO2)N(Cc1ccco1)C1(C(=O)NC2CCCCC2)CCCCC1 | 11.2 | 16.7* | 12.7 | -1.2 | 0.2
CN(Cc1ccco1)Cc1ccc(O)c2ncccc12 | -5.5 | -0.7 | 9.8 | -1.8 | .
CSc1nc(N2CCCC2)c2cnn(CCNC(=O)C(C)(C)CCl)c2n1 | -8.0 | . | . | . | .
Fc1cccc(Cl)c1Cn1nnc(-c2ccc(N3CCOCC3)cc2)n1 | -2.0 | i | 1.1 | 1.8 | .
CCN(CC)C(=O)c1sc(NC(=O)Cc2ccc(OC)cc2)c(C#N)c1C | -5.8 | 16.7* | 6.5 | -3.8 | 0.1
COc1ccc(-n2c(Cc3cccn3C)nnc2SCC(=O)Nc2ccc3c(c2)OCO3)cc1 | 11.3 | 0.0 | . | 9.6 | .
Cn1c(CCNC(=O)c2ccco2)nc2cc(NC(=O)NC3CCCCC3)ccc21 | 6.3 | 7.6* | 1.3 | -5.2 | 0.2
N#Cc1nc(Cc2cccc3ccccc23)oc1N1CCOCC1 | 33.5 | -0.1 | 10.6 | -4.2 | .
COc1ccc(S(=O)(=O)Nc2cccc(S(=O)(=O)N3CCCC3)c2)cc1OC | -0.1 | 14.3 | -0.7 | 3.7 | -100.0
SMILES | SSB-PriA inh | Vc quorum ag-1 | Mtb hypoxia inh | MazF activator | Vc quorum ag-2 | others
Cc1nc(NC(=O)c2ccc(Cl)cc2)nc2cc3c(cc12)OCO3 | -8.2 | 0.1 | 7.9 | 7.5 | .
Cn1cnnc1SCCOc1ccc(Cl)cc1 | -4.3 | 132.1* | 7.5 | -9.4 | 91.2
Cc1ccc(Nc2nc(C(=O)Nc3nc(CC(N)=O)cs3)cs2)c(C)c1 | 15.0 | . | . | . | .
O=C(NCc1ccccn1)C(C(=O)c1ccc(F)cc1)n1ccccc1=O (stereo not drawn) | -8.1 | 12.5 | -3.2 | -3.1 | -0.2
CCCn1nnnc1NCc1ccccc1Cl | -24.7 | i | 7.8 | 8.7 | . | HeLa tox=1.6
COc1cccc(-c2nc(CSc3nc(-c4ccncc4)cc(=O)[nH]3)c(C)o2)c1OC | -36.0 | . | . | . | .
CCN1C(C)=C(C)S/C1=C1\SC(=S)N(NC(C)=O)C1=O | 10.2 | i | 7.6 | -9.6 | .
O=C(Cc1c(F)cccc1Cl)Nc1ccc2c(c1)CN(C(=O)c1ccco1)CC2 | -5.0 | . | . | . | .
COc1ccc(CCNC(=O)c2nnn(-c3ccc4c(c3)OCCO4)c2N)cc1OC | -0.7 | 7.6* | -0.4 | 4.3 | 1.3
CC1(C)Nc2ccc(O)cc2-c2c1ssc2=S | 56.4 | 24.7 | . | 0.1 | 0.4
O=C(CSc1nccn1-c1ccccc1)NCc1ccc(F)cc1 | 11.6 | -0.3 | 5.8 | 3.6 | .
COc1ccc(NC(=O)CSc2ccc3c(c2)OCCO3)cc1OC | -5.9 | 25.0* | . | -0.9 | 0.0
Cc1ccc(S(=O)(=O)Nc2cc(C(=O)NCCN(C)C)ccc2N2CCCCC2)cc1 | -1.1 | 16.7* | 5.3 | 11.4 | 0.3
CC(C)(C)OC(=O)NCCCC(CCCNC(=O)OC(C)(C)C)C(=O)O | -13.0 | 12.5 | -2.4 | 7.4 | 0.2
CC(=O)c1cc2c(cc1NC(=O)Cc1c(C)noc1C)OCO2 | 2.2 | 21.7* | 7.6 | 8.7 | 1.0
CCCOc1ccc(-c2nc(C#N)c(N3CCC(C(N)=O)CC3)o2)cc1 | -3.5 | -2.0 | -0.2 | -4.1 | .
N#C/C(=C\C=C\c1ccccc1[N+](=O)[O-])C(=O)NC1CCCCC1 | -2.3 | -0.3 | 3.5 | -2.5 | .
CCn1c(SCC(=O)Nc2ccc3c(c2)OCCO3)nnc1-c1ccccn1 | -2.8 | 12.5 | 0.0 | -3.3 | 0.1
CCCN(Cc1ccsc1)C(=O)NC(c1ccccc1)c1ccccc1 | -17.0 | . | . | . | .
C=CCn1c(O)c(N=O)c2ccccc21 | -1.6 | 2.8 | 4.8 | -2.4 | .
Cc1cc(C)c(S(C)(=O)=O)c(Oc2ccc(C(C)(C)C)cc2)n1 | -4.6 | 12.5 | -2.1 | 3.1 | 0.1
COc1ccc(-n2nnnc2SC(C)C(=O)NCC(=O)Nc2ccc(F)c(F)c2F)cc1 (stereo not drawn) | 3.3 | 0.4 | -9.2 | -14.5 | .
CC(C)N1CCc2c(sc(NC(=O)c3ccc4ccccc4c3)c2C(N)=O)C1 | -21.9 | 137.9* | 8.9 | -97.6 | 1.1
CCC(CC)c1nnc(NC(=O)COc2ccc3c(C)cc(=O)oc3c2)s1 | -6.8 | 25.0 | 1.6 | 40.1 | 0.2
Cc1cc(C(=O)Nc2nnc(-c3ccccc3)o2)no1 | 9.0 | . | . | . | .
SMILES | SSB-PriA inh | Vc quorum ag-1 | Mtb hypoxia inh | MazF activator | Vc quorum ag-2 | others
Cc1noc(C)c1CCC(=O)NCCn1ccc(-c2ccsc2)n1 | -7.0 | . | . | . | .
CN(C)c1nc(N)ncc1-c1ccc(Oc2ccccc2)cc1 | 7.6 | 53.0* | -1.6 | -4.3 | 6.8
N=c1n(CC(=O)c2ccc([N+](=O)[O-])cc2)c2ccccc2n1Cc1ccccc1Cl | 0.1 | -0.4 | 1.2 | 9.0 | .
O=C(NC[C@@](O)(c1ccccc1)C1CC1)Nc1ccc2c(c1)OCO2 | 2.0 | . | . | . | .
CCOCCCN1CC(C(=O)NCCc2ccc(C)cc2)CC1=O (stereo not drawn) | -12.3 | 16.7* | 12.2 | -0.2 | 0.4
CN(Cc1cn[nH]c1-c1cc2ccccc2o1)CC1CCOCC1 | -16.9 | 25.1* | 2.3 | 3.8 | 0.7
O=C(Cn1cccc1C(=O)c1ccccc1)NCCN1CCCCCC1 | 14.6 | 12.5 | 0.9 | 5.7 | -0.2
NC(=O)c1ccccc1OCC#CCNC(=O)c1c(F)cccc1F | -14.0 | . | . | . | .
CCCn1nnnc1NCc1ccc(N(C)C)cc1 | 3.1 | . | 5.8 | -0.8 | i
